Screening results from PubChem BioAssay.
Hits are enriched below; roughly 3.7% of the tested compounds scored in any of these assays.
ATXN2 expr inh = reduces ATXN2 reporter expression in HEK-293 cells; HEK-293 ATXN2-luciferase reporter, luminescence, 24 h; Potency, µM (top dose mostly 57 µM), actives largely listed as inhibitors; actives 0.72% (n = 360,000); also: nearly all actives have a fitted effect of over 55% in size
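ATXN2-luciferase reporter cells (luciferase flanked by upstream and downstream ATXN2 gene portions) were treated 24 h at 37 °C with compounds at up to 57 uM. SteadyGlo luminescence gave expression; GF-AFC fluorescence gave viability.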
GLP-1R agonist = activates the human GLP-1 receptor | actives 0.007% (n = 380,000) | AID 624172 | Potency, µM (top dose mostly 45.6 µM), usual class: activators | HEK293 GLP-1R CRE-luciferase, luminescence, 4-6 h; cells express a hypersensitive GLP-1R form
Target sequence (P43220 whole entry, looked up): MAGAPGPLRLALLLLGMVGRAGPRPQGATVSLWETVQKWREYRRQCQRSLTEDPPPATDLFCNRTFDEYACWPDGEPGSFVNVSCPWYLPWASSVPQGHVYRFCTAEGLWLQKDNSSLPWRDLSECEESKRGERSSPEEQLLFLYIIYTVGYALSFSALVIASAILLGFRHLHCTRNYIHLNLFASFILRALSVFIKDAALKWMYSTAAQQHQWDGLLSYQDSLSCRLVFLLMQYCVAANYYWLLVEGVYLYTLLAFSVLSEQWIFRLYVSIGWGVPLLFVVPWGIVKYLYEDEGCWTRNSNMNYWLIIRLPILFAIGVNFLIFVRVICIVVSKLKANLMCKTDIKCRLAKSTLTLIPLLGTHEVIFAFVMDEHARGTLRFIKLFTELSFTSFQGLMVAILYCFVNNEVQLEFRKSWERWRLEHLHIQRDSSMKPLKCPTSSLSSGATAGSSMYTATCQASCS
TGFb inhibitor = inhibitors of TGF-b signaling; HepG2 CAGA-GFP TGF-b/SMAD3 reporter, GFP fluorescence, 18 h; TGF-beta stimulated, 500 pg/mL final; actives 1.2% (n = 410,000); Potency, µM (series often up to 46.1 µM), hits mostly inhibitors; also: nearly all actives have a fitted effect of over 65% in size
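First, reporter cells (HEPG2 CAGA-GFP) rested 2 h at 37 degrees C. Next, compounds were pinned in and TGF-beta added to 500 pg/mL final. After 18 h, GFP was imaged per cell and summed per well.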
S2 tox = reduces viability in counter-screen for ATXN expression inhibitors | S2 cells (HEK-293 line with an ATXN2-luciferase reporter) viability, CellTiter-Fluor protease fluorescence, 24 h | Potency, µM (doses to about 56.7 µM), actives largely listed as cytotoxic | actives 0.49% (n = 400,000) | AID 651635; also: nearly all actives have a fitted effect of over 40% in size
HepG2 tox = counter-screen for TGF-b inhibitors: cytotoxicity in HepG2 cells. AID 588856. HepG2 CAGA-GFP viability, ATP luminescence, 18 h. actives 0.76% (n = 410,000). Potency, µM (highest dose often 46.1 µM), most hits filed as cytotoxic
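HepG2 CAGA-GFP cells (1000/well, DMEM with 1% FBS) received compound, then TGF-beta at 500 pg/mL final, and were incubated 18 hours at 37 degrees C. Viability was read by CellTiter-Glo luminescence. Media-only wells were set as complete cell-killing and DMSO as no toxicity.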
GLP-1R inv ag = GLP-1 receptor (human) inverse agonism; P43220; Potency, µM (top dose mostly 38.3 µM), most hits filed as inhibitors; actives 1.6% (n = 410,000); AID 624417; HEK293 GLP-1R CRE-luciferase, luminescence, 24 h; GLP-1R form is constitutively active; also: nearly all actives have a fitted effect of over 55% in size
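Stable HEK293 clone (constitutively active GLP-1R + cAMP-response luciferase); 200 cells/uL plated, 12 h pre-culture, compound 24 hr, 37 deg C/5% CO2; detection reagent 12 min RT; luminescence.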
Large screens that a line does not name were inactive. Calls follow the shape of the dose curve; as a rule, active = well fitted curve in the direction sought with a large enough effect; inconclusive = small, poorly fitted or top-dose-only effect, or another doubt; inactive = no such curve, though single readings can be large; an effect the other way counts as inactive or inconclusive.

CCOC(=O)c1c(-c2ccccc2)oc2ccc(OCC(O)CNCCN(C)C)cc12 (stereo not drawn)	TGFb inhibitor inconclusive, HepG2 tox 14µM, GLP-1R inv ag 5µM (no result: S2 tox)
Fc1ccc(-c2nc3ccc(Cl)cn3c2Cc2ccccc2C(F)(F)F)cc1	TGFb inhibitor 12.6µM, GLP-1R inv ag inconclusive
O=C(c1cc(C2CC2)nn1-c1ccccc1)N1CCN(Cc2ccc(Cl)cc2)CC1	ATXN2 expr inh inconclusive, TGFb inhibitor inconclusive, GLP-1R inv ag inconclusive
O=C(O)c1ccc(S(=O)(=O)N2CCCc3ccccc32)cc1	none
NC(CCc1ccccc1)c1csc(NC(=O)Nc2cccc(Cl)c2)n1 (stereo not drawn)	ATXN2 expr inh 20µM, TGFb inhibitor inconclusive, S2 tox 28µM, HepG2 tox 16µM, GLP-1R inv ag inconclusive
c1ccc(C2CC(c3cccs3)=NN2c2ccccc2)cc1 (stereo not drawn)	GLP-1R inv ag 10µM (no result: S2 tox)
Cc1cnc(-n2ncc(C(=O)N(C)Cc3cccc4ncccc34)c2C(C)C)nc1-c1ccc(F)cc1	none (no result: ATXN2 expr inh, GLP-1R agonist, TGFb inhibitor, HepG2 tox, GLP-1R inv ag)
CCN1CCN(c2ccc(NC(=O)c3ccc(Cl)c(S(=O)(=O)N4CCCC4)c3)cc2)CC1	S2 tox inconclusive, GLP-1R inv ag 3.5µM
COc1cc(NC(=O)CSc2nc(-c3ccc(C(C)C)cc3)no2)cc(OC)c1	none (no result: GLP-1R agonist)
CCCCCc1ccc(C)cc1O	none (no result: ATXN2 expr inh, TGFb inhibitor, S2 tox, HepG2 tox, GLP-1R inv ag)
CC(C)CC(N)c1csc(NC(=O)NCCc2ccccc2)n1 (stereo not drawn)	GLP-1R inv ag inconclusive
Cc1ccc(S(=O)(=O)N2CCCCC2)cc1C(=O)N(CCc1ccccc1)Cc1ccccc1	TGFb inhibitor inconclusive, GLP-1R inv ag 4.5µM
Cc1c(C=O)ccc(N(C)C)c1C	none (no result: ATXN2 expr inh, GLP-1R agonist, S2 tox, GLP-1R inv ag)
Cc1ccc(Nc2nc(NCc3ccco3)nc3nccnc23)cc1C	none (no result: ATXN2 expr inh, GLP-1R agonist, S2 tox, GLP-1R inv ag)
CN(C)c1ccc(/C=C2\CCc3cc(N)ccc32)cc1	none (no result: ATXN2 expr inh, GLP-1R agonist, S2 tox, GLP-1R inv ag)
COc1ccccc1NC(=O)CC(c1ccc(OC(C)C)cc1)c1ccccc1OC (stereo not drawn)	S2 tox inconclusive, GLP-1R inv ag 11.2µM
COCCCNc1nc(N)c([N+](=O)[O-])c(Nc2cc(OC)ccc2OC)n1	TGFb inhibitor inconclusive
CN1CCN(C(c2cccs2)c2nnnn2Cc2ccc(F)cc2)CC1 (stereo not drawn)	none
CCC(=O)c1ccc2c(c1)N(CCCN1CCN(CCO)CC1)c1ccccc1S2	none (no result: ATXN2 expr inh, TGFb inhibitor, S2 tox, HepG2 tox, GLP-1R inv ag)
Cc1ccc(Sc2ccc(NC(=O)CCl)cc2)c(C)c1	ATXN2 expr inh 31.6µM, TGFb inhibitor inconclusive, GLP-1R inv ag inconclusive (no result: S2 tox)
COc1ccccc1-c1cc2nc(-c3ccccc3)cc(N3CCN(C(=O)c4ccco4)CC3)n2n1	ATXN2 expr inh 13µM, S2 tox inconclusive
COC(CNC(=O)c1c[nH]c2ccc(S(=O)(=O)N3CCC4(CC3)OCCO4)cc2c1=O)OC	TGFb inhibitor 3.55µM
COC(=O)c1[nH]c2ccc(C)cc2c1NC(=O)CN1CCN(C(=O)c2ccccc2)CC1	none
CSc1nnc(NC(=O)c2nc(S(=O)(=O)Cc3cccc(C)c3)ncc2Cl)s1	ATXN2 expr inh 28.2µM, TGFb inhibitor inconclusive, S2 tox 22.4µM, GLP-1R inv ag inconclusive
COc1cccc(C(=O)Nc2ccccc2N2CCCC2)c1	TGFb inhibitor inconclusive
Cc1cc(NC(=O)CN2C(=O)NC3(CCCCCC3)C2=O)ccc1Br	GLP-1R inv ag 10µM (no result: ATXN2 expr inh)
O=C(c1cccc(Cl)c1)N1CCC(c2nc3c(nnn3Cc3ccc(F)cc3F)c(=O)[nH]2)CC1	none (no result: GLP-1R agonist)
O=C(COC(=O)c1ccc(S(=O)(=O)N2CCCC2)cc1)NCc1ccc(Cl)cc1	none
Cc1cccc(CN(CC(=O)N/N=C/c2cccs2)S(=O)(=O)c2ccc(Cl)cc2)c1	TGFb inhibitor inconclusive, GLP-1R inv ag 8.91µM
Fc1ccc(N/N=C/c2ccncc2)c(F)c1	GLP-1R inv ag 1.41µM
C[C@H]1CN([C@@H](C)CO)C(=O)Cc2cc(NC(=O)Nc3ccccc3)ccc2O[C@H]1CN(C)Cc1ccccc1	ATXN2 expr inh inconclusive, TGFb inhibitor inconclusive, S2 tox 28.2µM, GLP-1R inv ag inconclusive
COCCCNC(=O)C1CCN(C(=O)c2cc3sccc3n2Cc2ccc(F)cc2)CC1	none
COc1cc(SC#N)ccc1N=Cc1c(C)[nH]n(-c2ccc(Cl)cc2)c1=O	S2 tox inconclusive
O=C(c1cc(C2CC2)nn1-c1ccccc1)N1CCN(Cc2ccccc2F)CC1	GLP-1R inv ag 8.9µM
O=C(/C=C/c1ccc(OCCCF)cc1)N1CCN(Cc2ccccc2)CC1	GLP-1R inv ag 10µM
COC(=O)C[C@H]1c2cc(C(F)(F)F)ccc2S(=O)(=O)N1C1CCCCC1	TGFb inhibitor inconclusive
COc1ccc(-c2oc3c(OC)c(OC)c(OC)c(O)c3c(=O)c2OC)cc1OC	ATXN2 expr inh inconclusive, GLP-1R inv ag 2.8µM
O=S(=O)(c1ccccc1)c1nc(-c2ccc(F)cc2)oc1N1CCCCCC1	TGFb inhibitor inconclusive, S2 tox inconclusive, GLP-1R inv ag inconclusive (no result: GLP-1R agonist)
CCOC(=O)N1C(C)CN(/[N+]([O-])=N/Oc2ccc([N+](=O)[O-])cc2[N+](=O)[O-])CC1C (stereo not drawn)	none (no result: ATXN2 expr inh, GLP-1R agonist, S2 tox, GLP-1R inv ag)
COc1cc(NC(=O)NC(C)c2c(-n3cccc3)sc3c2CCCC3)cc(OC)c1OC (stereo not drawn)	ATXN2 expr inh inconclusive, TGFb inhibitor inconclusive, S2 tox inconclusive, GLP-1R inv ag 11µM (no result: GLP-1R agonist)
c1ccc(CCNc2nc(-c3ccccc3)cs2)cc1	none (no result: TGFb inhibitor, HepG2 tox, GLP-1R inv ag)
CCOC(=O)c1ccccc1NC(=O)CSc1ncc(C(=O)OCC)c(N)n1	none
COc1cccc(C(=O)NC(=S)Nc2ccccc2N2CCCC2)c1	GLP-1R inv ag 5µM
CCc1ccc(C(=O)NC(Cc2c[nH]c3ccccc23)C(=O)OCC(=O)c2ccc(Br)cc2)cc1 (stereo not drawn)	GLP-1R inv ag inconclusive (no result: ATXN2 expr inh, GLP-1R agonist, S2 tox)
